# Reference: the supplement of paper PMC6555819
# Columns and labels:
# Assay in all cases: PBM binding z-score (relative to random genomic background probes); higher = stronger binding; sequences stand for … in GC…GCGATTGACAGCGTAGAATGAAGG
# [1] = tested on: RARb homodimer (NR concentration 270 nM)
# Method in brief: (§1)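 Regression normalization was applied to scanned fluorescence from custom Agilent 4×180K protein-binding microarrays. Before scanning, arrays were incubated 1 h with ligand-free nuclear receptor dimers, and binding was detected with antibodies against each partner (one per run). Binding z-scores use the random background probes as reference.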
# [2] = tested on: RARg:RXRa (NR concentration 270 nM, RXRa partner concentration 90 nM)
# Method in brief: as §1
# [3] = tested on: RARg homodimer (NR concentration 270 nM)
# Method in brief: as §1
# [4] = tested on: RXRa DBDmut IVT, anti-RXR (DBD mutation: RXRa K156A/R161A, NR concentration 90 nM)
# Method in brief: as §1
# [5] = tested on: RXRa homodimer (NR concentration 180 nM)
# Method in brief: as §1
# [6] = tested on: THRa:RXRa (NR concentration 90 nM, RXRa partner concentration 90 nM)
# Method in brief: as §1
# [7] = tested on: THRa homodimer (NR concentration 90 nM)
# Method in brief: as §1
# [8] = tested on: VDR homodimer (NR concentration 270 nM)
# Method in brief: as §1
Sequence,PBM binding z-score [1],PBM binding z-score [2],PBM binding z-score [3],PBM binding z-score [4],PBM binding z-score [5],PBM binding z-score [6],PBM binding z-score [7],PBM binding z-score [8]
CCGACAGGGGCAAGGTTACCATAACGCACAGCCA,1.43,1.58,1.94,0.0606,1.58,1.37,0.432,0.707
ATCGAAAGGTCGTGAGGTGGGTATACAGAAAGGC,2.93,4.59,3.86,1.52,5.16,2.6,0.377,1.38
CCTCGGAGGATAGAAGGTCAGAGCTGTCCGCTTT,2.9,2.17,2.05,-0.11,1.52,1.66,-0.386,-0.101
TCGAGGAGGTTAGGGGCATTCAGAATGGCGTCGA,1.36,0.847,0.702,0.518,1.22,1.34,0.547,1.07
ATCTTTAGGTAAGACTCAGTTCAGTGAAGAACGC,0.715,0.526,0.533,0.843,0.131,1.28,0.881,1.44
ACAGACAGGTGATGAAGGTAAATCAGGCTATCAT,0.0548,0.28,0.373,-0.384,0.316,0.885,-0.061,-0.34
TCTTGTAGATCACAGGTTAAGAAAGCCGAAGCCT,0.0208,0.222,0.135,0.557,0.811,0.341,-0.442,-0.219
ATCTCTAGGTAAAGATAGTTTAGTGAATGCAAAT,0.204,0.354,0.533,-0.0109,0.0812,0.487,0.117,0.358
CGTCCAAGGTCATAGGAGGTTAGTGAAGACAGAT,4.27,5.73,5.72,3.76,5.53,4.76,3.13,2.99
ACTCGGAGGAAAAAGGTCAGAGCTACGCCAGTGA,4.12,4.09,3.97,-0.291,3.67,2.24,-0.145,0.161
TCTTGTAGATCAATAGAGGTTAAGGAAGTGCGCT,1.1,0.898,0.454,0.775,1.61,2.38,-0.179,0.208
TAGCCTAGGTCATGGGCCACTATACCACGCGAAC,3.27,4.38,4.64,0.641,3.72,3.14,1.57,0.754
TCTATTAGTTGCTTAGGGCAACCGAAACAGCGGA,0.716,0.433,0.547,1.23,0.549,0.996,0.379,0.236
CAAACTTGGTCACAGAGGTCAAAGTCCGTGCGTA,4.73,5.89,5.25,2.34,6.56,3.98,1.36,4.8
GGAACGAGGGCATTCGAGTTGAGAGCATGGCGAT,0.91,1.14,1.31,2.99,1.05,3.58,-0.815,2.68
GCGACTGGGGCCAAGCAGGTTACCATAAGGTTGG,1.2,0.615,0.586,-0.252,0.329,1.3,0.0537,0.051
GATACAGGGTCAAGCCCAGAGTACGCGTATTGAT,3.52,5.73,5.47,2.9,6.59,3.45,0.87,2.39
TCTTGTAGATCAGCAGGTTAAGAATGCTGGCCAA,0.138,-0.0809,-0.427,0.415,0.165,0.0436,-0.197,-0.438
GCGACTGAGGCAAAGCAGGTTACCATAAGGTTGG,0.0198,0.00383,-0.272,-0.374,0.123,1.54,-0.231,-0.64
TCTTGTAGATCAAGCAGGGTAAGAAAGCCTGAGT,-0.297,-0.27,-0.38,0.436,-0.147,1.2,-0.451,0.209
CTTCCAAGGTCAGCAGGTCAGTGAAAGCGACGTG,5.26,6.14,6.94,2.24,5.48,3.83,2.79,1.68
GCTGCTAGGTCAGGTTGGCCAGCTAACGGGTACG,2.23,2.48,3.46,-0.0229,0.917,1.46,0.0199,0.0457
TATACAGGGTTAAAGGCCAGAGTACGAATGTCGA,1.55,2.41,1.59,0.596,3.28,1.56,0.124,0.851
TCTATTAGTTGAAGGGCACCCGACGAGTCCGTTT,1.26,0.402,0.483,1.77,0.846,0.413,0.444,1.93
CCTAGCAGGCCAATCTGGGTCTCTCAAGGCTTGA,-0.52,-0.494,-0.505,-0.243,-0.68,0.975,-0.574,-0.65
TCTATTCGTTGAAGGGCAACCGACGAGTCCGTTT,1.39,0.744,0.769,1.49,0.993,0.507,0.017,1.27
GGAACGATGGCAAGTTGATAGCAGAGTTTGATGG,-0.624,-0.353,-0.158,-0.0368,-0.123,-0.797,-0.814,0.0604
TATAGAGGGTCAAAGGCCAGAGTACGAATGTCGA,3.3,4.91,4.91,2.16,6.11,2.39,-0.0967,1.73
